# Test results: PubChem BioAssay (NCATS)
# Inconclusive results are not listed. Where a call stands in place of a potency, no number is given. Active and inactive are the calls of the source. The call rests on the fitted dose curve; in most records, active means well fitted inhibition curve with a large enough effect; inconclusive means small, poorly fitted or top-dose-only effect; inactive means flat fitted curve, though single readings scatter.
# Test system: DFO2036
# Assay: qHTS profiling for inhibitors of Plasmodium falciparum proliferation (AID 504749); further: nearly all actives have a fitted effect of over 60% in size
# Conditions: P. falciparum in erythrocytes, SYBR Green DNA, 72 h; series mostly up to 28.7 µM
# Source text: NIH National Institute of Allergy and Infectious Diseases [NIAID] NIH Chemical Genomics Center [NCGC] MLPCN Grant: None Assay Provider: Xinzhuan Su, NIAID NCGC Assay Overview: Plasmodium falciparum is a virulent malarial parasite that kills 1-2 million people worldwide each year. Transmitted by mosquitoes, the sporozoite form of the parasite enters the blood stream to infect hepatocytes, where they become merozoites that infect red blood cells (erythrocytes). Within erythrocytes, merozoites begin a […] cycle of growth and division, after which the parasite is released to infect new red blood cells. Gametocytes, which form within erythrocytes as well, circulate in the bloodstream and are ingested by the mosquito, thereby completing the life cycle. To profile malarial isolates for differential chemical responses and to identify inhibitors of malarial growth, an assay that measures P. falciparum growth and replication within erythrocytes was employed. This assay uses a DNA binding fluorescent dye (SYBR Green) to detect parasite DNA following cell lysis. Because mature erythrocytes lack DNA, only Plasmodium-derived DNA is detected.
# NCGC Assay Protocol Summary: The SYBR Green viability assay was adapted from a method described previously (Plouffe et al., 2008). For screening 3 ul culture medium was dispensed into 1536 well black clear bottom plates (Aurora Biotechnologies) using a Multidrop Combi (Thermo Fisher Scientific Inc.), 23 nL compounds in DMSO were added by a pin tool (Kalypsys), and 5 ul of erythrocytes infected with P. falciparum (0.3% parasitemia, 2.5% hematocrit final concentration) were added. The plates were incubated at 37 C in a humidified incubator in 5% CO2 for 72 h, and 2 ul lysis buffer (20 mM Tris HCl, 10 mM EDTA, 0.16% saponin, 1.6% triton X, 10X SYBR Green I supplied as 10,000X […] by Invitrogen) was added to each well. The plates were mixed for 25 sec with gentle shaking and incubated overnight at room temperature in the dark. The following morning, fluorescence intensity at 485(14) nm excitation and 535(25) nm emission wavelengths was measured on an EnVision (Perkin Elmer) plate reader. Plate reads were normalized relative to the control inhibitor (0.29 uM artemisinin) and vehicle (DMSO) wells present on each plate and then corrected by an algorithm using vehicle-only control plates at the beginning and end of the compound plate stack.
# Potency means the concentration at half of the fitted maximal effect.
row,SMILES,Potency
1,C[C@@]12C(=O)OC(=O)[C@]1(C)[C@H]1CC[C@@H]2O1,3.98 µM (active)
2,COc1cc2c(cc1OC)C(c1ccccc1)CN(C)CC2 (centres undefined),inactive
3,Oc1ccc(/C=C\c2cc(O)cc(O)c2)cc1,inactive
4,C=C1CCC2[C@](C)(CO)C(O)CC[C@]2(C)C1C/C=C1/C(=O)OCC1O (some centres undefined),inactive
5,CN1C(=O)CCC1c1cccnc1 (centres undefined),inactive
6,CN=C(N)NCCCC(N)C(=O)O (centres undefined),inactive
7,CC(C)C[C@H]1C(=O)N2CCCC2[C@]2(O)O[C@](NC(=O)[C@@H]3C=C4c5cccc6[nH]c(Br)c(c56)C[C@H]4N(C)C3)(C(C)C)C(=O)N12 (some centres undefined),11.2 µM (active)
8,N[C@H](Cc1ccc(O)c(O)c1)C(=O)O,inactive
9,C[C@@H]1[C@H](O)[C@@H](C)/C=C/C=C/C=C/C=C/C=C/C=C/C=C/[C@H](O[C@@H]2O[C@H](C)[C@@H](O)[C@H](N)[C@@H]2O)C[C@@H]2O[C@](O)(C[C@@H](O)C[C@@H](O)[C@H](O)CC[C@@H](O)C[C@@H](O)CC(=O)O[C@H]1C)C[C@H](O)[C@H]2C(=O)O,inactive
10,COc1ccc(CCNC[C@@H](O)c2ccc(O)cc2)cc1OC,inactive
11,C=C1/C(=C\C=C2/CCC[C@]3(C)[C@@H]([C@H](C)CCCC(C)(C)O)CC[C@@H]23)C[C@@H](O)C[C@@H]1O,inactive
12,CN1C[C@H](C(=O)N[C@]2(C)O[C@@]3(O)C4CCCN4C(=O)[C@H](Cc4ccccc4)N3C2=O)C[C@@H]2c3cccc4[nH]cc(c34)C[C@H]21 (some centres undefined),7.94 µM (active)
13,CO[C@H]1/C=C/O[C@@]2(C)Oc3c(C)c(O)c4c(O)c(c(/C=N\N5CCN(C6CCCC6)CC5)c(O)c4c3C2=O)NC(=O)/C(C)=C\C=C\[C@H](C)[C@H](O)[C@@H](C)[C@@H](O)[C@@H](C)[C@H](OC(C)=O)[C@@H]1C,1.41 µM (active)
14,CC(/C=C1\SC(=S)N(CC(=O)O)C1=O)=C\c1ccccc1,inactive
